Inconclusive results are not listed. Active and inactive are the calls of the source. Unless noted, the call rests on the fitted dose curve; in most records, active means well fitted inhibition curve with a large enough effect; inconclusive means small, poorly fitted or top-dose-only effect; inactive means flat fitted curve, though single readings scatter.
Legend:
[1] = biological target: Pyruvate kinase PKM (Homo sapiens) (UniProt P14618); experiment: qHTS Assay for Activators of Human Muscle Pyruvate Kinase (AID 954; active means well fitted curve in the direction sought with a large enough effect, not every such curve was filed as active)
Sequence of Pyruvate kinase PKM (Homo sapiens) (P14618 whole entry, looked up): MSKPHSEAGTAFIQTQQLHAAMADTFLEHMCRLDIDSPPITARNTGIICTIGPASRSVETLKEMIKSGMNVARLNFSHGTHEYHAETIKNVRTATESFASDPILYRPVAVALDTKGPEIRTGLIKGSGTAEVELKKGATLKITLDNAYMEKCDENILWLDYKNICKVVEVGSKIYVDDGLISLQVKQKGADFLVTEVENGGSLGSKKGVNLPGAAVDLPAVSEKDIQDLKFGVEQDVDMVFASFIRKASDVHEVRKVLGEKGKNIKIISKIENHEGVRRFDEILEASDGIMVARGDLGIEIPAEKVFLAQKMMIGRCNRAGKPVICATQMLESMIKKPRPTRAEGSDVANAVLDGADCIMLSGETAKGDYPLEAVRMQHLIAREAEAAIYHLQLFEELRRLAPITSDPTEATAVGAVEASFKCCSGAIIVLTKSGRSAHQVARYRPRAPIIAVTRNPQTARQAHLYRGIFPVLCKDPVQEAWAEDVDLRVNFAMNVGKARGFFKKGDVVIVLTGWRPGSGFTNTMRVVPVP
Outline: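 Screening used highly purified human pyruvate kinase M2 under submaximal activity, with PEP at its Km and ADP below Km. After an hour at room temperature, ATP was read by luciferase luminescence.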

[2] = biological target: DNA dC->dU-editing enzyme APOBEC-3G (Homo sapiens) (UniProt Q9HC16); experiment: qHTS for inhibitors of Vif-A3G interactions: Validation (AID 588379)
Sequence of DNA dC->dU-editing enzyme APOBEC-3G (Homo sapiens) (Q9HC16 whole entry, looked up): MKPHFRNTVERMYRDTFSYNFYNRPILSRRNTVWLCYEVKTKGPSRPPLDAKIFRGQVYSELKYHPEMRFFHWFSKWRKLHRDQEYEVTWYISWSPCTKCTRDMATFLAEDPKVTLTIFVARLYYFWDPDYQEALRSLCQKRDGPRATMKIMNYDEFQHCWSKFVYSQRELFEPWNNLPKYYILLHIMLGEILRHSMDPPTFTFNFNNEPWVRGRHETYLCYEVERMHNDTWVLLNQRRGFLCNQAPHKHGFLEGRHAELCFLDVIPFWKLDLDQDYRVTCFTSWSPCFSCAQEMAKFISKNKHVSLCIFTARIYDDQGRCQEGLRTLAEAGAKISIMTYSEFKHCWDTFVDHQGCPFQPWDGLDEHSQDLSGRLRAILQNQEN
Outline: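 Yellow fluorescence (Ex 488, Em 500-530) of Vif-coexpressing HeLa A3G-eYFP cells, scanned by Acumen cytometer, reports blocked A3G degradation. Cells plated at 700/well overnight at 37 deg C before compound addition, then a further overnight compound incubation at 37 deg C.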

3D7 = experiment: qHTS profiling for inhibitors of Plasmodium falciparum proliferation (AID 504749); further: nearly all actives have a fitted effect of over 60% in size; settings: P. falciparum in erythrocytes, SYBR Green DNA, 72 h; series mostly up to 28.7 µM
Outline: (§1)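 Fluorescence of SYBR Green-bound parasite DNA, read at 485/535 nm, served as the growth measure. Infected erythrocytes were cultured with compound 72 h; artemisinin (0.29 uM) and DMSO wells defined the normalization range.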

C2A = experiment: as above; settings: P. falciparum in erythrocytes, SYBR Green DNA, 72 h; series mostly up to 28.7 µM
Outline: as §1

CP191 = experiment: as above; settings: P. falciparum in erythrocytes, SYBR Green DNA, 72 h; series mostly up to 28.7 µM
Outline: as §1

CP192 = experiment: as above; settings: P. falciparum in erythrocytes, SYBR Green DNA, 72 h; series mostly up to 28.7 µM
Outline: as §1

CP201 = experiment: as above; settings: P. falciparum in erythrocytes, SYBR Green DNA, 72 h; series mostly up to 28.7 µM
Outline: as §1

CP237 = experiment: as above; settings: P. falciparum in erythrocytes, SYBR Green DNA, 72 h; series mostly up to 28.7 µM
Outline: as §1

CP262 = experiment: as above; settings: P. falciparum in erythrocytes, SYBR Green DNA, 72 h; series mostly up to 28.7 µM
Outline: as §1

CP266 = experiment: as above; settings: P. falciparum in erythrocytes, SYBR Green DNA, 72 h; series mostly up to 28.7 µM
Outline: as §1

CP268 = experiment: as above; settings: P. falciparum in erythrocytes, SYBR Green DNA, 72 h; series mostly up to 28.7 µM
Outline: as §1

CP269 = experiment: as above; settings: P. falciparum in erythrocytes, SYBR Green DNA, 72 h; series mostly up to 28.7 µM
Outline: as §1

CP286 = experiment: as above; settings: P. falciparum in erythrocytes, SYBR Green DNA, 72 h; series mostly up to 28.7 µM
Outline: as §1

DIV30 = experiment: as above; settings: P. falciparum in erythrocytes, SYBR Green DNA, 72 h; series mostly up to 28.7 µM
Outline: as §1

Dd2 = experiment: as above; settings: P. falciparum in erythrocytes, SYBR Green DNA, 72 h; series mostly up to 28.7 µM
Outline: as §1

ECU = experiment: as above; settings: P. falciparum in erythrocytes, SYBR Green DNA, 72 h; series mostly up to 28.7 µM
Outline: as §1

GB4 = experiment: as above; settings: P. falciparum in erythrocytes, SYBR Green DNA, 72 h; series mostly up to 28.7 µM
Outline: as §1

HB3 = experiment: as above; settings: P. falciparum in erythrocytes, SYBR Green DNA, 72 h; series mostly up to 28.7 µM
Outline: as §1

PAD = experiment: as above; settings: P. falciparum in erythrocytes, SYBR Green DNA, 72 h; series mostly up to 28.7 µM
Outline: as §1

W2 = experiment: as above; settings: P. falciparum in erythrocytes, SYBR Green DNA, 72 h; series mostly up to 28.7 µM
Outline: as §1

Measured: Potency

C[C@@H]1O[C@@H](O[C@H]2C[C@@H](O)[C@]3(CO)[C@@H]4[C@@H](O)C[C@]5(C)[C@H](C6=CC(=O)OC6)CC[C@@]5(O)[C@H]4CC[C@@]3(O)C2)[C@H](O)[C@H](O)[C@@H]1O
inactive: [1]

Oc1cc2c(cc1O)[C@H]1c3ccccc3CN[C@H]1CC2
inactive: [2]

COC[C@H]1OC(=O)c2coc3c2[C@@]1(C)C1=C(C3=O)[C@H]2CCC(=O)[C@@]2(C)C[C@H]1OC(C)=O
inactive: [1] | [2]

CC1(C)S[C@@H]2[C@H](N)C(=O)N2C1C(=O)O (stereo not given in full)
not listed: [1] | [2]
inactive: all other assays above

[S]=[Sb][S][Sb]=[S]
not listed: [1] | [2]
inactive: all other assays above

Source: PubChem BioAssay (NCATS)
